Vif-APOBEC3F blk = qHTS for Inhibitors of Vif-A3F Interactions: qHTS; HeLa A3F-eYFP + Vif (tagged APOBEC3F with the HIV-1 protein that degrades it), YFP fluorescence increase; Potency, µM (top dose mostly 46.1 µM); 390,000 compounds, 0.2% hits; AID 602313, 2012; also: nearly all actives have a fitted effect of over 65% in size
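Fluorescence increase (Ex 488/Em 500-530) after overnight compound treatment at 37 deg C flags inhibition of Vif-driven A3F-eYFP loss in stable HeLa A3F-eYFP/Vif cells seeded overnight beforehand.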
IL-1B inflam inh = qHTS for Inhibitors of Inflammasome Signaling: IL-1-beta AlphaLISA Primary Screen. THP-1 LPS/ATP IL-1B secretion, AlphaLISA, 16 h; active compounds read low. AID 743279, 2014. 360,000 compounds, 4.7% hits. activity change, % at 57.5 µM; in the data active = activity change below about -50%; inconclusive = mostly about -30% to -49%
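Secreted IL-1B measured by AlphaLISA bead assay after 16 h compound exposure of THP-1 cells; compounds (final up to 57.5 uM) added 1 h before LPS (250 ng/mL) and ATP (1.25 mM) stimulation; lower signal means less secretion.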
Giardia killer = Small Molecules that selectively kill Giardia lamblia: qHTS. activity change, % at 7.66 µM, hits read low. Giardia lamblia trophozoite viability. 340,000 compounds, 0.15% hits; in the data active = activity change below about -80%; inconclusive = between about -30% and that limit;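 also: parasites exposed to compound for two days anaerobically before the ATP read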
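Killing of trophozoites was scored by loss of ATP luminescence after a 48 hrs anaerobic exposure to compounds at 37 deg C, using 100 cells per well.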
MCF10A rereplic = A quantitative high throughput screen for small molecules that induce DNA re-replication in MCF 10a normal breast cells; 350,000 compounds, 2.9% hits; MCF 10A DNA re-replication, Hoechst nuclear intensity, 48 h; Potency, µM (top dose mostly 46.1 µM), usual class: activators; AID 624296, 2012; also: nearly all actives have a fitted effect of over 50% in size
Vif-APOBEC3G blk = qHTS for Inhibitors of Vif-A3G Interactions: qHTS | HeLa A3G-eYFP + Vif (tagged APOBEC3G with the HIV-1 protein that degrades it), YFP fluorescence, overnight | Potency, µM (doses to about 46.1 µM), actives largely listed as inhibitors | 410,000 compounds, 0.076% hits | AID 602310, 2012; also: nearly all actives have a fitted effect of over 60% in size
Target sequence (Q9HC16 whole entry, looked up): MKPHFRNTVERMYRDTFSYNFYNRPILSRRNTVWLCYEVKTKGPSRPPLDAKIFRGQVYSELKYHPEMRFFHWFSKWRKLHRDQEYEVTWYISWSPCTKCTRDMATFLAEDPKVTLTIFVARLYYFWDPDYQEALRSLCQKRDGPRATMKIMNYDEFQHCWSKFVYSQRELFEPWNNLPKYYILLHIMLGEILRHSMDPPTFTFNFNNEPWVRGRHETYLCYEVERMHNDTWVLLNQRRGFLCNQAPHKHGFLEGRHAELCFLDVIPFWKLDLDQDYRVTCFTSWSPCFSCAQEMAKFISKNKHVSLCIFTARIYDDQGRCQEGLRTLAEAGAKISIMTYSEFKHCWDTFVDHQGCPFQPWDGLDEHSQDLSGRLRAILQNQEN
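Read-out is eYFP fluorescence (Ex 488/Em 500-530) from Vif-expressing HeLa A3G-eYFP cells; more signal means A3G escaped Vif-mediated degradation. Cells plated overnight, compound pinned in, incubated overnight at 37 deg C.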
SW480 rerep = A quantitative high throughput screen for small molecules that induce DNA re-replication in SW480 colon adenocarcinoma cells. SW480 DNA re-replication, Hoechst DNA content imaging, 48 h. AID 624297, 2012. 340,000 compounds, 1.8% hits. Potency, µM (series often up to 46.1 µM), usual class: activators; also: nearly all actives have a fitted effect of over 55% in size
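SW480 cells exposed to compounds for 48 hr at 37 C, 5% CO2, then Hoechst-stained 40 min. Nuclear DNA content imaged by fluorescence scanning (405 nm excitation, 500-530 nm emission); re-replication scored as increased high-intensity nuclei.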
Of the large screens only hits and unclear results are named; the others gave an inactive call. The list is not random: actives were taken first. Their share in the collection is about 6.9%. Unless noted, calls follow the shape of the dose curve; as a rule, active = well fitted curve in the direction sought with a large enough effect; inconclusive = small, poorly fitted or top-dose-only effect, or another doubt; inactive = no such curve, though single readings can be large; an effect the other way counts as inactive or inconclusive.

Cc1cc2c3c(c1C)C(=O)C(=O)N3C(C)(C)CC2C (centres undefined)	none
CN1/C(=C\C(=O)c2cccnc2)Sc2ccccc21	SW480 rerep 7.3µM
Cc1ccc(CNC(=O)c2c[nH]c3ccc(S(=O)(=O)Nc4ccc(C(C)C)cc4)cc3c2=O)cc1	none (no result: IL-1B inflam inh, Giardia killer, MCF10A rereplic, SW480 rerep)
COc1ccc(NC(=O)C(CC(C)C)NC(=O)C2CCCCC2)cc1 (centres undefined)	none (no result: IL-1B inflam inh, Giardia killer, MCF10A rereplic, SW480 rerep)
Cc1ccc(C(=O)N2CCN(c3ccc(NC(=S)NC(=O)c4cccs4)cc3)CC2)cc1	IL-1B inflam inh -55, MCF10A rereplic inconclusive, SW480 rerep 10µM
O=C(/C(=C/O)N=Nc1ccccc1)c1cccs1	IL-1B inflam inh -74
Fc1cc(F)nc(NCc2ccccc2)n1	none
CN1CCN(C(CNC(=O)C(=O)Nc2ccccc2)c2ccc3c(c2)OCO3)CC1 (centres undefined)	none (no result: IL-1B inflam inh, Giardia killer, MCF10A rereplic, SW480 rerep)
CS(=O)(=O)c1ccc(-c2cc(NC=O)c3ncc(-c4ccc(F)cc4)n3c2)cc1	none (no result: Vif-APOBEC3F blk, Giardia killer, MCF10A rereplic, SW480 rerep)
CCOc1ccc(NC(=O)CCN2CCN(c3ccccc3F)CC2)cc1	MCF10A rereplic inconclusive, Vif-APOBEC3G blk inconclusive, SW480 rerep 18.4µM
C/C=C1\NC(=O)[C@H](CC(N)=O)N(C)C(=O)C([C@@H](C)O)NC(=O)C(CCCc2ccc(OC)cc2)NC(=O)[C@H](C(C)C)NC(=O)/C(=C\C)NC(=O)[C@H](O)[C@@H](C[C@@H](O)CCCCCCC)NC(=O)[C@H](C)NC(=O)CN(C)C(=O)[C@H](CCC(N)=O)NC1=O (some centres undefined)	MCF10A rereplic 18µM, Vif-APOBEC3G blk inconclusive, SW480 rerep inconclusive
Cc1cc(=S)c2ccccc2[nH]1	IL-1B inflam inh -86, MCF10A rereplic inconclusive
COc1ccc(CCn2c(NN)nc3c2c(=O)[nH]c(=O)n3C)cc1	MCF10A rereplic inconclusive, Vif-APOBEC3G blk inconclusive, SW480 rerep 15µM
Cc1cc(N2CCN(C(=O)c3ccco3)CC2)c2ccccc2n1	none
OCCNCc1cccc(OCc2ccc(Cl)cc2)c1	IL-1B inflam inh -56.0
Cc1ccc2[nH]cc(CCNC(=O)c3cccnc3)c2c1	MCF10A rereplic 20.6µM
O=c1/c(=C/c2ccco2)sc2n1CN(c1cccc(Br)c1)CN=2	IL-1B inflam inh -50, MCF10A rereplic inconclusive
COc1ccc(-c2c(C3C4C=CCC(C)C4C(=O)N3Cc3ccccc3)ccc3ccccc23)cc1 (centres undefined)	none (no result: Vif-APOBEC3F blk, IL-1B inflam inh, MCF10A rereplic, SW480 rerep)
Cn1ncc(N=Cc2ccccc2)c1C(N)=O	none
Cc1cccc(C)c1NC(=O)Cn1c(=O)n(CCC(=O)NCc2ccc3c(c2)OCO3)c(=O)c2sccc21	none (no result: IL-1B inflam inh, Giardia killer, MCF10A rereplic, SW480 rerep)
CC(=O)C1CCC2C3CC=C4N(C)C(=O)CCC4(C)C3CCC12C (centres undefined)	none
O=C(Cn1c(=O)c2cc(Cl)ccc2n2nncc12)Nc1ccccc1	none (no result: IL-1B inflam inh, Giardia killer, MCF10A rereplic, SW480 rerep)
Cc1ccc(/C=N/NC(=O)c2n[nH]c3c2CCCC3)cc1	MCF10A rereplic inconclusive, SW480 rerep 0.731µM (no result: IL-1B inflam inh)
CCc1ccc2oc(-c3ccc(OC)cc3)cc(=Nc3cccc(C(=O)O)c3)c2c1	IL-1B inflam inh -66, MCF10A rereplic 23µM
O=C(Nc1nc2cc3c(cc2s1)OCCO3)C1=COCCO1	IL-1B inflam inh -53.0, Giardia killer -86.3
CC[C@]12c3[nH]c4ccccc4c3CCN1C(=O)C(CC(=O)NCCCOC)C[C@@H]2C(=O)N1CCN(C(=O)c2ccco2)CC1 (some centres undefined)	none
Cc1ccc2c(c1)-c1c(c(C(=O)N3CCN(c4cc(C)ccc4C)CC3)nn1C)CS2	Vif-APOBEC3F blk inconclusive (no result: IL-1B inflam inh, Giardia killer, MCF10A rereplic, SW480 rerep)
Cc1sc(NC(=O)Cc2ccc3c(c2)OCO3)nc1-c1ccc2c(c1)CCN2C(=O)c1ccc(F)cc1	none
COc1cc2c(cc1OC)C(C)N(C(=O)C1COc3ccccc3O1)CC2 (centres undefined)	IL-1B inflam inh -51
COc1ccc(-c2cc(-c3ccc(O)cc3)nc(N)c2C#N)cc1OC	MCF10A rereplic inconclusive, Vif-APOBEC3G blk inconclusive
COc1cccc(C(=O)/C=C2\Sc3ccccc3N2C)c1	IL-1B inflam inh -77, Giardia killer inconclusive, MCF10A rereplic 18µM, SW480 rerep inconclusive
N#Cc1c(-c2ccc(F)cc2)c2c([nH]c1=O)-c1ccccc1OC2	MCF10A rereplic 4.1µM, SW480 rerep 6.5µM
CC(=O)C1CCC2C3CC=C4CC(SC(=N)N)CCC4(C)C3CCC12C (centres undefined)	IL-1B inflam inh -102.7, MCF10A rereplic inconclusive, SW480 rerep inconclusive
Cc1cccc(NC(=O)c2ccc([N+](=O)[O-])s2)n1	Giardia killer -89
CCOC(=O)c1scc(-c2ccc(C)cc2)c1S(=O)(=O)N1CCN(c2ccccc2F)CC1	none (no result: IL-1B inflam inh, Giardia killer, MCF10A rereplic, SW480 rerep)
O=C(CNC1=NCCS1)c1c[nH]c2ccccc12	none (no result: Vif-APOBEC3F blk, IL-1B inflam inh, Giardia killer, MCF10A rereplic, SW480 rerep)
CNc1oc(/C=C/c2ccccc2)nc1C#N	MCF10A rereplic 21µM, SW480 rerep inconclusive
CCOc1cc(CNc2ccccc2)cc(Br)c1OCC(=O)NC(C)(C)C	IL-1B inflam inh -87, MCF10A rereplic inconclusive, SW480 rerep inconclusive
OC(COc1ccc(CNCCc2ccc(C(F)(F)F)cc2)cc1)CN1CCCCC1 (centres undefined)	MCF10A rereplic inconclusive, SW480 rerep inconclusive
CN(C(=S)NC(=O)c1ccccc1Br)C1CCCCC1	SW480 rerep 5.8µM
CCOc1ccc(NC(=O)CCN2CCN(c3ccccc3OC)CC2)cc1	none
CC(=O)Nc1cccc(-c2ccnc3c2CC(C)(C(=O)Nc2ccc(Cl)c(C(F)(F)F)c2)O3)c1 (centres undefined)	IL-1B inflam inh -67 (no result: Vif-APOBEC3F blk, Giardia killer, MCF10A rereplic, SW480 rerep)
O=c1cc(OCc2ccccc2)cc[nH]1	IL-1B inflam inh -65.7
Fc1cc(NCc2ccccc2)nc(NCc2ccccc2)n1	IL-1B inflam inh -60.2, MCF10A rereplic inconclusive
Oc1c(C(Nc2cccnc2)c2ccc(C(F)(F)F)cc2)ccc2cccnc12 (centres undefined)	none (no result: Vif-APOBEC3F blk, IL-1B inflam inh, Giardia killer, MCF10A rereplic, SW480 rerep)
